# Data as given in PubChem BioAssay.
# Legend:
# [1] = target: Tumor necrosis factor receptor superfamily member 10B (Homo sapiens) (UniProt O14763); experiment: viability loss of caspase-8 NB7 cells with TRAIL – with/without TRAIL, luminescence panel, confirmation (AID 651596); conditions: NB7 neuroblastoma + caspase-8, TRAIL sensitization, NB7 Caspase-8, with TRAIL, mean of runs, at 10 µM, stronger effect = higher value
# [2] = as above; conditions: NB7 neuroblastoma + caspase-8, without TRAIL, NB7 Caspase-8, without TRAIL, mean of runs, at 10 µM
# [3] = target: Tumor necrosis factor receptor superfamily member 10B (Homo sapiens) (UniProt O14763); experiment: compound enhancement of TRAIL-induced cell killing – NB7 cells plus caspase-8, luminescence, panel, dose response (AID 652002); conditions: NB7 neuroblastoma +caspase-8, TRAIL sensitization, luminescence viability, NB7+Caspase-8, with TRAIL, run 1; at 12.5 µM (top of the series)
# [4] = target: Tumor necrosis factor receptor superfamily member 10B (Homo sapiens) (UniProt O14763); experiment: as above; conditions: NB7 neuroblastoma +caspase-8, TRAIL sensitization, luminescence viability, NB7+Caspase-8, with TRAIL, run 2; at 12.5 µM (top of the series)
# [5] = as above; conditions: NB7 neuroblastoma +caspase-8, no TRAIL, compound-alone cytotoxicity counter-screen, luminescence viability, NB7+Caspase-8, run 1; at 12.5 µM (top of the series) unless noted
# [6] = as above; conditions: NB7 neuroblastoma +caspase-8, no TRAIL, compound-alone cytotoxicity counter-screen, luminescence viability, NB7+Caspase-8, run 2; at 12.5 µM (top of the series) unless noted
# Tumor necrosis factor receptor superfamily member 10B (Homo sapiens), sequence (O14763 whole entry, looked up): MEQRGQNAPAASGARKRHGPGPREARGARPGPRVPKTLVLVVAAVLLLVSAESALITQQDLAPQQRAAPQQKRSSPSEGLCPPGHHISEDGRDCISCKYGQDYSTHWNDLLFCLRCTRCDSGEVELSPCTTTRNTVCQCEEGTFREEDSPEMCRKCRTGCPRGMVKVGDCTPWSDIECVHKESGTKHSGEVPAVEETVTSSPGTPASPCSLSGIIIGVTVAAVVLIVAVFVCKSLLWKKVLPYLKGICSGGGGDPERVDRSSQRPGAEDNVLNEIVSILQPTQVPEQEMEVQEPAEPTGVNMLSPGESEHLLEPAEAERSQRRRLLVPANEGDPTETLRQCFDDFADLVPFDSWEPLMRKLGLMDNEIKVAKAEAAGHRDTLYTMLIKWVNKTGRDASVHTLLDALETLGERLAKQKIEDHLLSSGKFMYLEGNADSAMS
SMILES,activity [1] [%],activity [2] [%],"activity, % sensitization [3] [%]","activity, % sensitization [4] [%]","activity, % sensitization [5] [%]","activity, % sensitization [6] [%]"
COC(=O)c1c(NC(=O)c2nc3ccccc3s2)sc2c1CC(C)(C)NC2(C)C,87.8,98.3,–,–,–,–
CCOc1ccc(/C=C/C(=O)Nc2cccc(C(C)=O)c2)cc1,50.7,37.2,14.7,23.8,37.9,17.4
COc1cccc(NC(=O)c2ccc3c(c2)OCO3)c1,51.7,30.6,51,42.7,48,32.2
CCOc1ccc(C(=O)Nc2nnc(NC(=S)Nc3ccccc3)s2)cc1,59.8,61.6,–,–,–,–
COc1ccccc1C=C1CCc2ccccc2C1=O,78.4,74.3,–,–,–,–
CCOc1cc(NC2CS(=O)(=O)CC2O)c(OCC)cc1NC(=O)c1ccccc1 (centres undefined),-26.1,-33.2,–,–,–,–
NNC(=O)C1CCCn2c1nc1sc3c(c1c2=O)CCCC3 (centres undefined),51,52.8,5.3,-9.76,-17.6,12.5
Cc1cc2nc3ccc(N(C)C)cc3nc2cc1N,52.4,32.9,38.9,39.1,24.2,12.1
COc1ccc2oc(C(=O)N3CCc4ccccc43)c(C)c2c1,82.7,82.4,–,–,–,–
Cc1onc(-c2ccccc2Cl)c1C(=O)O/N=C(\N)c1cccc([N+](=O)[O-])c1,92.2,93.3,–,–,–,–
CC(C)Cc1nc2oc3c(Cl)ncnc3c2c2c1CCCC2,55.5,49.8,-5.07,-15,-9.85,-8.86
Cc1cccc2sc(NNC(=O)c3ccc(S(=O)(=O)N4CCCC(C)C4)cc3)nc12 (centres undefined),51.8,42.3,–,–,–,–
Cc1cc(=O)n2[nH]c(-c3ccc(F)cc3)nc2n1,44.8,42.6,–,–,–,–
CCOC(=O)c1cc2c(C)n(-c3ccc(C)cc3)c(C)c2ccc1=O,74.9,63.9,–,–,–,–
COc1ccc(/C=C/C(=O)NC(=S)Nc2ccccn2)cc1,29,37.3,–,–,–,–
CC(C)CC(=O)Nc1nc2c(c(=O)[nH]1)CCCC2,69.3,66.5,–,–,–,–
COc1cccc(NC(=O)n2ncc3c(C)cccc32)c1,67.7,64.3,–,–,–,–
CC(C)C[C@H](NC(=O)c1nc[nH]c1C(=O)N[C@@H](CCCCNC(=O)OC(C)(C)C)C(=O)OC(C)(C)C)C(=O)OCc1ccccc1,77.7,20.4,-36.8,-15.7,-4.5,-28.8

SMILES,activity [1] [%],activity [2] [%],"activity, % sensitization [3] [%]","activity, % sensitization [4] [%]","activity, % sensitization [5] [%]","activity, % sensitization [6] [%]"
CC(C)(C)OC(=O)NCc1ccc(CNC(=O)c2[nH]cnc2C(=O)Nc2ccccc2F)cc1,43.6,34.9,–,–,–,–
Cc1cc(N/N=C/c2ccccc2)nc(NCc2ccccc2)n1,53.9,41.1,30.4,39.6,5.63,26.4
Clc1nc(Cl)c2ncn(-c3ccccc3)c2n1,81,52.3,-4.89,-7.36,2.2,-11.5
CCN(CC)c1ccc(/C=N/NC(=O)c2ccco2)cc1,56.5,53.3,25,39.3,34,23.6
CCOc1ccc(NC(=O)c2ccco2)cc1,55.9,49.6,43,43.3,45.1,31.6
Cc1onc(-c2c(Cl)cccc2Cl)c1C(=O)ONC(=O)c1ccccc1,72.9,30.8,1.55,-5.77,-2.95,-9.25
O=C(N/N=C/c1ccc2cccnc2c1)c1ccco1,47.2,37,37.5,50.7,39.1,35.6
O=C(Nc1ccc2c(c1)OCCO2)NC1CCCCC1,49.5,35.8,31.2,41.7,32.9,21
COc1ccc(/C=N/Nc2nc3ccccc3c(=O)n2-c2ccccc2)cc1OC,62.5,48.6,47.9,45.1,41,44.3
CC(C)(C)OC(=O)NCc1ccc(NC(=O)c2nc[nH]c2C(=O)N[C@@H](Cc2ccccc2)C(=O)OCc2ccccc2)cc1,63.8,11.5,-11,1.84,-8.6,-21.5
CN(C)c1ccc(N/C=C/C(=O)c2ccco2)cc1,62.6,22.4,53.8,49.4,18.4,43.5
COCCNC(=O)c1cc(-c2ccc(-c3ccccc3)cc2)nc2ccccc12,57.7,44.5,36.7,40.6,51,41.3
CC(C)C[C@H](NC(=O)c1nc[nH]c1C(=O)N[C@@H](CC(C)C)C(=O)OCc1ccccc1)C(=O)OCc1ccccc1,71.4,38.8,-20.3,9.61,0.235,-15.4
CCN(CC)S(=O)(=O)c1ccc(C(=O)OCC(=O)Nc2ccc(-c3nc4ccc(C)cc4s3)cc2)cc1,68.5,55,20.1,-0.711,13.4,-8.61
Cn1c(=O)c2c(SCC(=O)Nc3ccccc3F)nc(C3CC3)nc2n(C)c1=O,50.8,44.9,-6.81,-10.3,-1.87,-25.4
Fc1ccc(-c2cnn3c(-c4ccncc4)ccnc23)cc1,49.5,48.7,-13.8,-2.37,13.2,-12.3
Cc1ccc2c(c1)C(=NC1CCCCC1)c1cc3ccccc3nc1-2,62.8,51.2,-15,-9.21,10.4,-8.89
Cc1ccc2oc(-c3cccc(N)c3)nc2c1,60.5,46.2,45.8,58.3,53,34
